# Bioassay records from PubChem.
# Rows were chosen to be rich in hits. Some 2% of all compounds tested hit in one or more screens of this group.
# PfGluPho inh – PfG6PD enzyme inhibitors, primary screen, biochemical, fluorescence intensity, uHTS | glucose-6-phosphate dehydrogenase-6-phosphogluconolactonase (Plasmodium falciparum 3D7) | 350,000 compounds, 0.78% hits | PfGluPho enzyme, NADPH resazurin-diaphorase fluorescence | AID 504690, 2011 | inhibition, % at 20 µM;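 active = inhibition reaching at least a set limit at 20 µM in the primary screen, cut at about 59% in these data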
# Neddylation inh – inhibitors of cullin neddylation, primary screen, biochemical, TR-FRET, uHTS, NAE and Ubc12; inhibition, % at 25 µM; 360,000 compounds, 0.58% hits; in the data active = inhibition above about 36%
# A3A deaminase – APOBEC3A ssDNA deaminase inhibitors, primary screen, selectivity assay for APOBEC3G inhibitor project, biochemical, FAM/TAMRA oligo cleavage fluorescence | DNA dC->dU-editing enzyme APOBEC-3A (Homo sapiens), P31941 | inhibition, % at 20 µM | AID 493011, 2011 | recombinant A3A, FAM/TAMRA ssDNA deamination fluorescence | 330,000 compounds, 0.41% hits;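 active = at least 40% inhibition at 20 µM here, with at most 30% in a related deaminase screen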
# Target sequence (P31941 whole entry, looked up): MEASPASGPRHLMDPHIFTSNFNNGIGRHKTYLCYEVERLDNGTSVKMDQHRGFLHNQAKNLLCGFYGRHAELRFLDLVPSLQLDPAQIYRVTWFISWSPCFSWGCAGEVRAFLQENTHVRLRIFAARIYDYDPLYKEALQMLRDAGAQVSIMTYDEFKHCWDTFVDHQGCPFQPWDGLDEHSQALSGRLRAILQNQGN
# NPR2 activator – human GC-B receptor activators, primary screen, HEK293 GC-B cells, cGMP TR-FRET, EC30 CNP | Atrial natriuretic peptide receptor 2 (Homo sapiens), P20594 | activation, % at 10 µM | 0% at EC30 CNP, 100% saturating CNP | 370,000 compounds, 0.11% hits;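 active = activation at 10 µM reaching about 35% in either raw or pattern-adjusted values, limit read from the data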
# APOBEC3G inh – APOBEC3G DNA deaminase inhibitors, primary screen, biochemical, fluorescence, single-stranded DNA substrate, uHTS; recombinant A3G, ssDNA deamination FAM/TAMRA fluorescence; AID 493012, 2011; DNA dC->dU-editing enzyme APOBEC-3G (Homo sapiens), Q9HC16; inhibition, % at 20 µM; 330,000 compounds, 0.28% hits;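 active = inhibition of at least 40% at 20 µM, with no more than 30% in the related APOBEC3A deaminase screen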
# Target sequence (Q9HC16 whole entry, looked up): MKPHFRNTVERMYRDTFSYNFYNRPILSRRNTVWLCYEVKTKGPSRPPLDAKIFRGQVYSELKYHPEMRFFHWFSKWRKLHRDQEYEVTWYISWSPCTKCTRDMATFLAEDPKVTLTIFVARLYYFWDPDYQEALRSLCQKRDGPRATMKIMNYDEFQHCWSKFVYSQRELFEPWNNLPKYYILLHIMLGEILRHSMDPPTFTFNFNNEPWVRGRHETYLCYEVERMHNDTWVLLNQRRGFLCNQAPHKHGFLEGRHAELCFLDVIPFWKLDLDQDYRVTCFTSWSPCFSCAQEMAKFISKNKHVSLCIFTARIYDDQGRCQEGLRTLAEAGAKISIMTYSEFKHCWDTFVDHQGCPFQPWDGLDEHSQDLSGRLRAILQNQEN
# GC-A act – GC-A stimulated cGMP production enhancers – HEK293 GC-A cells, cGMP TR-FRET, EC30 ANP, primary screen. Atrial natriuretic peptide receptor 1 (Homo sapiens), P16066. 0% at EC30 ANP, 100% saturating ANP. activation, % at 10 µM. 370,000 compounds, 0.14% hits. AID 1671463, 2021; in the data active = activation above about 40%
# PfG6PD confirm – PfG6PD inhibitors, hit retest, confirmation, biochemical, fluorescence intensity, single concentration; recombinant PfGluPho, NADPH-diaphorase-resazurin fluorescence; 2,400 compounds, 34% hits; shares compounds with PfGluPho inh; inhibition, % at 20 µM;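 active = inhibition of at least 50% at 20 µM in any single replicate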
# Diaph ctr 10uM – diaphorase inhibitors and chemical oxidizers, confirmation, counter-screen for P. falciparum G6PD inhibitor project, biochemical, fluorescence intensity, 10 µM NADPH | inhibition, % at 20 µM | 820 compounds, 39% hits | shares compounds with PfGluPho inh | diaphorase-coupled resazurin reduction, NADPH 10 uM;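 active = average inhibition reaching 50% or more with the compound at 20 µM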;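 note: resorufin red fluorescence formed as diaphorase reduces resazurin using NADPH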
# Diaph ctr 30uM – diaphorase inhibitors and chemical oxidizers, confirmation, counter-screen for P. falciparum G6PD inhibitor project, biochemical, fluorescence intensity, 30 µM NADPH; 820 compounds, 29% hits; inhibition, % at 20 µM; shares compounds with PfGluPho inh; AID 504863, 2011; Diaphorase/resazurin coupled assay, resorufin fluorescence;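 active = inhibition averaging 50% or more, tested at 20 µM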
# A number is an active result; 0 = inactive; - = not tested or not shown.
SMILES,PfGluPho inh,Neddylation inh,A3A deaminase,NPR2 activator,APOBEC3G inh,GC-A act,PfG6PD confirm,others
COC(=O)[C@]1(CNC(=O)c2cc(F)ccc2F)CC(=O)N(C)[C@@H]1c1ccccc1,-,-,-,0,-,0,-,
CCOC(=O)N1CCN(C(=O)C[C@H]2C[C@@]3(C(=O)OC)C(=C[C@H](C4CCCC4)O[C@@H]3C)N(Cc3cccc4ccccc34)C2=O)CC1,-,-,-,0,-,0,-,
CCCOc1cc(NCc2ccccc2)c2ncn(C(C)C)c2c1,77,0,0,0,0,0,0,
COc1ccc(S[C@]2(C(=O)N(C)C)CC(=O)N(S(=O)(=O)c3ccc(F)cc3)[C@@H]2c2ccc(OC)cc2)cc1,-,-,-,0,-,0,-,
Cc1onc(-c2ccc(Cl)cc2)c1-c1ccn(S(=O)(=O)c2ccccc2Cl)n1,-,-,-,0,-,0,-,
Cc1ccc(OCCn2cc(C=O)c3ccccc32)cc1,0,0,0,0,0,0,-,
CCOC(=O)Cn1cc(CN2CCS(=O)(=O)N(Cc3ccc(Cl)cc3)C(C(=O)OC)C2)nn1 (stereo unspecified),-,-,-,0,-,0,-,
c1ccc(-c2cc3c(ccc4nonc43)nn2)cc1,0,0,0,0,0,0,-,
O=[N+]([O-])c1ccc(Nc2cccc3c2[nH]c2c(-c4ccccc4)nccc23)c([N+](=O)[O-])c1,84,0,-,0,-,0,0,
CCOC(=O)c1c(C)oc2c1c(C=NCc1ccccn1)c(O)c1ccccc12,68,0,-,0,-,0,0,
Cc1ccc(C(=O)Nc2ncc([N+](=O)[O-])s2)cc1,99,0,-,0,-,0,85,Diaph ctr 10uM=76;Diaph ctr 30uM=63
O=C(Nc1ccc(Cl)cc1)c1ccc(-n2cccn2)c([N+](=O)[O-])c1,70,0,0,0,0,0,0,
O=C(Nc1nnc(CSCc2ccccc2F)s1)c1cccc([N+](=O)[O-])c1,61.1,0,0,0,0,0,0,
Oc1ccc(-c2nc3ncccn3c2Nc2ccc3c(c2)OCO3)cc1,0,0,0,0,0,0,-,
CCS(=O)(=O)N1CCN(c2ccc([N+](=O)[O-])c(NC(C)c3ccccc3)c2)CC1 (stereo unspecified),78,0,0,0,0,0,54,Diaph ctr 10uM=0;Diaph ctr 30uM=0
O=C(NCCn1cc(SCc2ccccc2)c2ccccc21)c1c(F)cccc1F,64,0,0,0,0,0,0,
O=C(NCc1ccco1)c1cccnc1-c1nc2ccccc2s1,60,0,0,0,0,0,0,
Cc1cc(C(=O)CSc2nnc(N)s2)c(C)n1CCc1ccc(Cl)cc1,0,0,0,0,0,0,-,
CC(C)CN1C(=O)[C@@]2(CC(=O)N(C)C2c2ccccc2)c2cc(-n3cc(CCCC#N)nn3)ccc21 (stereo partly specified),-,-,-,0,-,0,-,
O=C(Nc1nnc(C(F)(F)F)s1)c1ccc(Br)s1,85,0,0,0,0,0,72,Diaph ctr 10uM=65;Diaph ctr 30uM=52
CCN1CCN(Cc2ccc(NC(=O)c3cccc(-c4ccc5nc(NC(=O)C6CC6)sc5n4)c3)cc2C(F)(F)F)CC1,-,-,-,0,-,0,-,
Cc1ccc(S(=O)(=O)N(CC(=O)NCc2ccco2)Cc2ccccc2F)cc1,72,0,-,0,-,0,0,
CCOc1cc(NCc2ccccc2)c2ncn(C(C)C)c2c1,66,0,0,0,0,0,48,Diaph ctr 10uM=0;Diaph ctr 30uM=0
Clc1ccc2nc(-c3ccccc3)cn2c1,64.4,0,0,0,0,0,0,
COc1ccc(/C=C/c2nc3ccccc3n2C)cc1,73,0,0,0,0,0,56,Diaph ctr 10uM=0;Diaph ctr 30uM=0
SMILES,PfGluPho inh,Neddylation inh,A3A deaminase,NPR2 activator,APOBEC3G inh,GC-A act,PfG6PD confirm,others
NS(=O)(=O)c1ccc(Nc2nc(-c3ccc(O)cc3O)cs2)cc1,69.0,0,0,0,0,0,0,
CCCCCCCCN1CCS(=O)(=O)N(Cc2ccccc2)C(C(=O)OC)C1 (stereo unspecified),-,-,-,0,-,0,-,
CCc1ccc(CNCC(=O)N2CCC3(CC2)OCCO3)s1,-,-,-,0,-,0,-,
C[C@H](O)[C@@H]1CN2CCc3c([nH]c4cccc(-c5ccccc5)c34)[C@@H]2C[C@@H]1N(C)C(=O)Nc1ccccc1,-,-,-,0,-,0,-,
COc1ccc(CNS(=O)(=O)/C=C/c2ccc(OC)cc2CNC(=O)OC(C)(C)C)cc1,-,-,-,0,-,0,-,
Cc1cc(C)c2c(-n3cccc3)c(C(=O)O)sc2n1,0,0,0,0,0,0,-,
O=C1CCC2(CCCCC2)N1CCCO,-,-,-,0,-,0,-,
N#Cc1c([N+](=O)[O-])cc([N+](=O)[O-])cc1S(=O)(=O)Cc1ccccc1,109.4,0,0,0,0,0,100.5,Diaph ctr 10uM=90.5;Diaph ctr 30uM=92.3
C[C@]12CC[C@@H]3c4cc(O)c(O)cc4CC[C@H]3[C@@H]1CC[C@@H]2O,97.1,0,0,0,0,0,86.0,Diaph ctr 10uM=0;Diaph ctr 30uM=0
CCCC/C=C1/[C@@H](CC)N(Cc2ccc(OC)cc2OC)C2=N[C@@H](c3ccccc3)CC(=O)N21,-,-,-,0,-,0,-,
COc1ccc(C(=O)OCCc2ccc(O)cc2)cc1,0,0,0,0,0,0,-,
CC(SC1=NCCN1S(=O)(=O)c1ccccc1)c1ccccc1 (stereo unspecified),62.2,0,0,0,0,0,0,
O=[N+]([O-])c1ccc(Sc2cccc3cccnc23)c2cccnc12,94,0,0,0,0,0,53,Diaph ctr 10uM=66;Diaph ctr 30uM=0
O=C1N=C(c2ccccc2)S/C1=C\c1cccs1,62.8,0,0,0,0,0,0,
COc1cc(=O)oc(C=O)c1C,-,-,-,0,-,0,-,
COC(=O)C1=C(C)N(Cc2ccc(C(F)(F)F)cc2)C(=NCc2ccccc2C(F)(F)F)NC1c1cccc(Cl)c1 (stereo unspecified),-,-,-,0,-,0,-,
CCc1nc(N2CCN(C(C)=O)CC2)c(C#N)c2c1COC(C)(C)C2,0,-,0,0,0,0,-,
CCOC(=O)c1sc(=S)n(-c2ccc(C)cc2)c1N,67,0,0,0,0,0,0,
Cc1c(Cl)c([N+](=O)[O-])nn1Cc1ccc(C(=O)N/N=C\c2cccc(Br)c2)o1,105,0,0,0,0,0,61,Diaph ctr 10uM=61;Diaph ctr 30uM=0
CCOc1ccc(/C=C/[N+](=O)[O-])c2ccccc12,64,0,0,-,0,-,0,
